The structures appear in SMILES notation. About 580 (24%) of roughly 2,400 compounds were called active. These entries were drawn from the full list. Unmarked numbers belong to inactive results.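 The calls were made as follows: active = activity change at or above the mean plus 3 SD of buffer wells without dofetilide, per plate; inactive = the rest.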

The target in the experiment is Potassium voltage-gated channel subfamily KQT member 2 (Rattus norvegicus) (UniProt O88943). Nature of the experiment: rat KCNQ2 channel activation by compounds alone, confirmation, counter-screen for hERG block protector project, cell-based, CHO, FluxOR thallium flux (AID 1942).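 Also: normalized value minus buffer-control mean plus three SD of buffer wells.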 Particulars: CHO-KCNQ2 cells, FluxOR thallium flux fluorescence; at 10 µM; stronger effect = higher value. A general note: A counterscreen serves to expose hits that act by an unwanted route or on another target.
Chain of Potassium voltage-gated channel subfamily KQT member 2 (Rattus norvegicus) (O88943 whole entry, looked up): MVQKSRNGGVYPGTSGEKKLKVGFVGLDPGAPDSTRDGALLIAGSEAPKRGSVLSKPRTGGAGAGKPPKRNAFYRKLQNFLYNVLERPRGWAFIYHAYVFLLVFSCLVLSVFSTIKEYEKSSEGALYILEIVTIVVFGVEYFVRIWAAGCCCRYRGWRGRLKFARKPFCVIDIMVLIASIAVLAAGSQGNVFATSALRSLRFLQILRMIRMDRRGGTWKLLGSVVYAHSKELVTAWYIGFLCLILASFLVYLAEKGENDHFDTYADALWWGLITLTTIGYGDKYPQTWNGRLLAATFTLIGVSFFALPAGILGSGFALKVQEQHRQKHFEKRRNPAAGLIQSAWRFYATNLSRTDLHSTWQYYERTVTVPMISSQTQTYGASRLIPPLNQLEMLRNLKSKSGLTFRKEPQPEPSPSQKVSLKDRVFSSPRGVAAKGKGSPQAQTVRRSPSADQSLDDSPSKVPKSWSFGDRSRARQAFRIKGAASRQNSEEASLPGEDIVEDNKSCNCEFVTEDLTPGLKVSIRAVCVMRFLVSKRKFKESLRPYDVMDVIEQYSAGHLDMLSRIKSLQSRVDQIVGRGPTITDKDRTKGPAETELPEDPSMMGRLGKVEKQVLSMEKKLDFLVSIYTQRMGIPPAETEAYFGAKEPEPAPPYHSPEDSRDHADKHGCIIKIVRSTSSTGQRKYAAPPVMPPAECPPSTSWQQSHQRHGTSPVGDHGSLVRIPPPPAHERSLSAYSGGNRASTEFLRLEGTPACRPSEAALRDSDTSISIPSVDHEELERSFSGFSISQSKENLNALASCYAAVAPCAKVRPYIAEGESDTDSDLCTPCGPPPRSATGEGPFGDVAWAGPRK
Turning to `C=C(C)C1CC=C(C)/C(=N/NC(=O)CCC(=O)Nc2ccccc2Cl)C1` (stereo not given), the activity change, less the hit threshold is -11.1%. `O=[N+]([O-])c1ccc(CSc2nnc(SCc3ccc(Cl)cc3)s2)cc1`: the activity change, less the hit threshold was -10.9%. Regarding `Cc1ccc(NC(=O)CSc2nnc(-c3cccnc3)n2-c2ccc(C)cc2)cc1`, the activity change, less the hit threshold is -17.2%. As to `CCOC(=O)N1CCN(C(=O)c2ccc(C)c(S(=O)(=O)Nc3ccccc3)c2)CC1`, the activity change, less the hit threshold was 4% (active). Take `CCCCOC(=O)c1ccc(NC(=S)NC(=O)c2c(Br)c(C)nn2C)cc1`: the activity change, less the hit threshold is 10.4% (active).

In the case of `COc1ccc(S(=O)(=O)c2snnc2C)cc1`, the activity change, less the hit threshold was -14.8%. In the case of `CC(C)(C)c1ccc(/C=N/NC(=S)Nc2cccnc2)cc1`, the activity change, less the hit threshold is -14%.

In the case of `Cc1cccc(NC(=O)CN2C(=O)S/C(=C\c3cccn3-c3cccc(C(=O)O)c3)C2=O)c1`, the activity change, less the hit threshold is -18.5%.

Take `COc1ccc(N(CC(=O)NCc2cccnc2)S(=O)(=O)c2ccccc2[N+](=O)[O-])c(OC)c1`: the activity change, less the hit threshold was -23.8%. As to `CSc1nc2c(c(=O)[nH]1)C(c1ccc(Br)cc1)CC(=O)N2` (stereo not given), the activity change, less the hit threshold is -18.9%. Take `CCOC(=O)N1CCN(C(=O)CN(c2ccc(OCC)cc2)S(C)(=O)=O)CC1`: the activity change, less the hit threshold was -17.4%. With `Cc1ccc(OCC(=O)Nn2cnc3ccccc32)cc1`, the activity change, less the hit threshold is -12.3%. With `O=C(N/N=C/c1ccc(OC(F)F)cc1)C1=COCCO1` the figure was -10.9%; with `CCn1c(SC(C)C(=O)O)nc2sc3c(c2c1=O)CCC3` (stereo not given), 25.4% (active).

Consider `C=CCN(CC=C)C(=S)NC(=O)/C=C/c1ccc(OC)cc1`, for which the activity change, less the hit threshold was -0.6%.

For `COc1ccc2nc(/N=C/c3c(C)[nH]n(-c4ccc(C)cc4C)c3=O)sc2c1`, the activity change, less the hit threshold is 23% (active). For `COc1ccc2nc(-n3c(O)c(C4=c5ccccc5=NC4=O)[nH]c3=S)sc2c1`, the activity change, less the hit threshold was -16.8%. Take `O=C(CCN1C(=O)/C(=C\C=C\c2ccccc2)SC1=S)Nc1ccc(C(=O)O)cc1`: the activity change, less the hit threshold was -12.3%.

Turning to `Cc1c(Cl)c([N+](=O)[O-])nn1CC(=O)NCC(C)C`, the activity change, less the hit threshold was -16.4%. `CC1=NN(C(=O)c2ccccc2Br)C(O)(c2ccc(Cl)cc2)C1` (stereo not given): the activity change, less the hit threshold was -27.3%.

As to `S=c1nc(Cc2ccc(Cl)cc2)[nH]c2ccccc12`, the activity change, less the hit threshold is 28.2% (active). Take `CC1(C)CC2CC(C)(CN2C(=S)NC(=O)c2ccccc2Cl)C1` (stereo not given): the activity change, less the hit threshold is 23.3% (active). Take `O=C(CCn1c(=S)[nH]c2cc3c(cc2c1=O)OCO3)NCc1ccc(Cl)cc1`: the activity change, less the hit threshold was -10.2%. With `COC(=O)c1ccc(C2C(C#N)=C(N)Oc3cc(O)ccc32)cc1` (stereo not given), the activity change, less the hit threshold is -8.7%. Take `Cc1cccnc1NC(=O)c1csnn1`: the activity change, less the hit threshold was -13.6%. With `NC(=O)CSc1nc2ccccc2c(=O)n1CCc1ccccc1`, the activity change, less the hit threshold is -15.2%. Consider `CCc1ccc(NC(=S)Nc2cccc(OC)c2)cc1`, for which the activity change, less the hit threshold was -15.5%. With `Oc1ccc(Br)cc1-c1n[nH]c(=S)n1Cc1ccccc1`, the activity change, less the hit threshold is -4.7%.

For the compound `O=C1c2ccccc2C(=O)N1Cc1ccco1`, the activity change, less the hit threshold is -11.8%. In the case of `O=C(O)c1c2c(nc3ccccc13)/C(=C/c1cccc([N+](=O)[O-])c1)CCC2`, the activity change, less the hit threshold was -21%. On to `CCCCNC(=O)COC(=O)c1ccc(NC(C)=O)cc1`, for which the activity change, less the hit threshold is -20.3%. Turning to `O=C(NC(=S)N1CCCc2ccccc21)c1ccc(Br)cc1`, the activity change, less the hit threshold was 18.2% (active). As for `O=C(Nc1cccc(N=Cc2cc(Cl)cc(Br)c2O)c1)c1ccco1`, the activity change, less the hit threshold is 22.4% (active). With `O=C(NC(=S)Nc1cccc([N+](=O)[O-])c1)c1ccco1`, the activity change, less the hit threshold was -20.7%. For the compound `CN1N=C(C(=O)N2CCc3c([nH]c4ccccc34)C2c2c(F)cccc2Cl)CCC1=O` (stereo not given), the activity change, less the hit threshold is -22.4%.

Turning to `O=C1CC(O)(C(F)(F)F)Oc2c1ccc1ccccc21` (stereo not given), the activity change, less the hit threshold was 28.3% (active). `COc1cccc(OC)c1OCCOCCN1CCN(C)CC1`: the activity change, less the hit threshold is -21%. In the case of `COc1cc(Cl)c(C)cc1NC(=O)CSc1sc2c(O)cc(=O)[nH]c2c1C#N`, the activity change, less the hit threshold was -11.4%. For the compound `Fc1ccc2c(c1)C(c1ccncc1)=NNC(c1cccnc1)=N2`, the activity change, less the hit threshold was -6.5%.

Regarding `CCCn1c(O)c(N=NC(=O)c2ccco2)c2ccccc21`, the activity change, less the hit threshold is 86.7% (active).

Regarding `c1ccc(-c2n[nH]c(-c3ccccn3)n2)cc1`, the activity change, less the hit threshold was 5.9% (active). Turning to `COC(=O)c1ccc(-n2c(C)nc(=O)c(-c3ccccc3)c2C)cc1`, the activity change, less the hit threshold was -13.8%. With `Cc1cc(NC(=O)CSc2ccc(-c3ccc(F)cc3)nn2)no1` the figure was -18.3%.

As to `CC1Cc2ccccc2N1C(=S)NC(=O)C1(C)CC1(Cl)Cl` (stereo not given), the activity change, less the hit threshold was 38.1% (active). `COc1ccc(-c2nc(-c3ccccn3)ncc2S(C)(=O)=O)cc1`: the activity change, less the hit threshold is -15.6%. For `Cc1ccc(C2=NN(C(=O)CCCC(=O)O)C(c3ccc4c(c3)OCO4)C2)cc1` (stereo not given), the activity change, less the hit threshold is -16.6%. Regarding `O=C(CCc1nc(-c2ccccc2)no1)N1CCCC1`, the activity change, less the hit threshold is -20.7%. For `CCOC(=O)c1c(CC(C)C)csc1NC(=O)c1ccccc1C(=O)O`, the activity change, less the hit threshold was -7.7%. For `Cc1ccc(C(=O)Nc2sc3c(c2C(=O)O)CCCCC3)o1`, the activity change, less the hit threshold was -23.9%. As for `COC(=O)CNC(=S)NC(=O)c1ccc(C(C)(C)C)cc1`, the activity change, less the hit threshold is -13%.

For the compound `Cc1ccc2c(CN3CCOCC3)cc(=O)oc2c1`, the activity change, less the hit threshold was -5.1%. Turning to `O=C(O)C1CCN1C1CCCCC1` (stereo not given), the activity change, less the hit threshold was -22.9%. On to `CCc1ccccc1NC(=O)CC1CS(=O)(=O)CC1CC(=O)Nc1ccccc1CC` (stereo not given), for which the activity change, less the hit threshold is -17%. Consider `COc1ccc(CCNC(=O)C2CCCN(S(C)(=O)=O)C2)cc1` (stereo not given), for which the activity change, less the hit threshold is -23.4%. Turning to `O=S(=O)(c1ccc(F)c(F)c1)N1CCN(c2ncccn2)CC1`, the activity change, less the hit threshold is -26%. Consider `Cc1ccc2cc(CCNC(=O)C(=O)c3c(C)[nH]c4ccccc34)c(=O)[nH]c2c1`, for which the activity change, less the hit threshold is -20.7%. As to `COc1ccc(CCNC(=O)C(=O)Nc2ccc3c(c2)OCO3)cc1OC`, the activity change, less the hit threshold is -19%. On to `Clc1ccc(N=NN2CCOCC2)cc1`, for which the activity change, less the hit threshold is -5.2%.

For `O=C(NC(=S)Nc1nc(-c2cccc([N+](=O)[O-])c2)cs1)c1ccccc1Cl`, the activity change, less the hit threshold is -10.8%. Then `c1ccc(OCc2nn3c(Cn4cnc5ccccc54)nnc3s2)cc1`, with -20.8%; and `O=C(COc1ccc(Cl)cc1Cl)NC(=S)Nc1ccccc1C(=O)O`, with -12.7%; and `CCN(C(=S)NC(=O)c1ccccc1Br)C1CCCCC1`, with 62.1% (active).

As to `CC(NC(=O)C1CCN(S(=O)(=O)c2cccc3cccnc23)CC1)c1ccccc1` (stereo not given), the activity change, less the hit threshold is 0.9% (active). `Cc1ccccc1NC1=C/C(=N\S(=O)(=O)c2ccc(C(=O)O)cc2)c2ccccc2C1=O`: the activity change, less the hit threshold was 10% (active).

For the compound `COc1ccccc1Nc1nnc(SCC(=O)Nc2nc(-c3ccc(F)cc3)cs2)s1`, the activity change, less the hit threshold is -22.3%.

Turning to `O=C(N/N=C/c1ccccn1)c1cc(-c2ccc(Br)cc2)nc2ccccc12`, the activity change, less the hit threshold is -26.1%. With `CN1CCN(c2ccc(NC(=O)c3ccc(Br)o3)cc2)CC1` the figure was -6.3%; with `Cc1ccc(NC(=O)C(=O)NNC(=O)c2cccs2)cc1`, 60.8% (active); with `CCOC(=O)N1CCN(C(=O)CCn2c(=S)[nH]c3ccsc3c2=O)CC1`, -2.5%. `CC(C)(C)OC(=O)N1CCC2(CC1)Oc1ccc(Cl)cc1C(=O)C21CC(c2ccc(Cl)cc2)=NO1` (stereo not given): the activity change, less the hit threshold was -20.7%. As to `CC(C)OC(=O)N(C)c1ccc(C(O)(C(F)(F)F)C(F)(F)F)cc1`, the activity change, less the hit threshold is -9.3%. For `CC(C)CN1C(=O)/C(=C/c2cccs2)NC1=S`, the activity change, less the hit threshold is 83.6% (active). Regarding `Cc1sc2nc(C(C)C)nc(SCC(=O)NCc3ccco3)c2c1C`, the activity change, less the hit threshold was 10.5% (active).

Consider `COc1cccc(C(=O)NC(=S)Nn2cnnc2)c1OC`, for which the activity change, less the hit threshold is -19.6%. `O=S(=O)(Nc1ccc(Cc2ccncc2)cc1)c1ccc(Cl)c(Cl)c1`: the activity change, less the hit threshold was -20.9%. Turning to `COC(=O)CC1C(=O)NCCN1C(=S)NC(=O)c1sc2ccccc2c1Cl` (stereo not given), the activity change, less the hit threshold is -11.2%. With `CCC1CCCCN1C(=S)NC(=O)c1ccc([N+](=O)[O-])cc1` (stereo not given), the activity change, less the hit threshold is 32.5% (active). With `Nc1ncnc(NC2CCS(=O)(=O)C2)c1[N+](=O)[O-]` (stereo not given) the figure was -11.2%. Consider `Cc1ccc(S(=O)(=O)NC(=S)NC2CCCCC2)cc1`, for which the activity change, less the hit threshold was -11.5%.

Consider `COC(=O)c1sc(NC(=S)NC(=O)c2ccc(C)cc2)nc1C`, for which the activity change, less the hit threshold was -13.3%. On to `Cn1nc(C(=O)Nc2ccc3c(c2)OCO3)c2ccccc2c1=O`, for which the activity change, less the hit threshold was -16.1%. Then `Cc1ccc(C2c3c(-c4ccccc4O)n[nH]c3C(=O)N2Cc2ccncc2)cc1` (stereo not given), with -18.8%; and `CC(C)(C)C1(O)CC(C(F)(F)F)=NN1C(=O)Cc1ccc([N+](=O)[O-])cc1` (stereo not given), with -20.8%; and `CCc1cccc2c1NC(=O)C2(O)CC(=O)c1cccs1` (stereo not given), with -20.9%. Consider `Cc1ccc(-n2ncc3c(SCC(=O)NNC(=O)c4ccco4)ncnc32)cc1`, for which the activity change, less the hit threshold was 4.4% (active). For `CC(=O)C1C(=O)c2c(cccc2[N+](=O)[O-])C1=Nc1ccccc1C` (stereo not given), the activity change, less the hit threshold is -21.7%.

As for `CCOc1ccc(NC(=S)NS(=O)(=O)c2cc(Br)ccc2OCC)cc1`, the activity change, less the hit threshold was 35.9% (active). Then `COc1ccc(NC(=O)C2CCN(S(=O)(=O)c3cn(C)nc3C)CC2)cc1`, with -13.2%; and `Nc1nonc1-n1nnc(C(=O)N/N=C/c2ccccn2)c1-c1ccccc1`, with -18.1%; and `CCOc1ccc(NC(=O)C2C(C(=O)O)C3(Cl)C(Cl)=C(Cl)C2(Cl)C3(Cl)Cl)cc1` (stereo not given), with -15.5%.

As for `COc1ccc(NC(=S)NC(NC(=O)c2cccc3ccccc23)C(Cl)(Cl)Cl)c([N+](=O)[O-])c1` (stereo not given), the activity change, less the hit threshold is -21.8%.

With `O=C(Nc1ncc(Cc2ccc(C(F)(F)F)cc2)s1)c1ccc(-c2cccc([N+](=O)[O-])c2)o1`, the activity change, less the hit threshold was -12.3%. On to `CNC(=S)Nc1sc2c(c1C(=O)OC)CCC2`, for which the activity change, less the hit threshold is 8.9% (active). Regarding `CCCCN(CCCC)C(=S)NC(=O)c1ccccc1Cl`, the activity change, less the hit threshold is 89.6% (active). Regarding `O=C(CSc1nnc(-c2ccncc2)o1)c1cccc([N+](=O)[O-])c1`, the activity change, less the hit threshold was -29.3%. For `Cc1cc(C)c2nc(NC(=O)CN3C(=O)NC4(CCCC4)C3=O)sc2c1`, the activity change, less the hit threshold is -9%. With `O=C(NC(=S)N1CCCc2ccccc21)c1ccccc1`, the activity change, less the hit threshold is -7.9%. Turning to `CCCCc1cc(=O)oc2c(C)c(OCC(=O)NCc3ccccn3)ccc12`, the activity change, less the hit threshold was -13.4%. For `COc1ccc(C(=O)NC(=S)N2CCC(C)CC2)cc1Br`, the activity change, less the hit threshold was 51% (active).

Regarding `O=C(COc1ccc2ccccc2c1)Nc1ccc(Br)cc1C(=O)O`, the activity change, less the hit threshold was -9%.

Values taken from PubChem BioAssay AID1942 (Johns Hopkins Ion Channel Center, 2009).
